Reference: PubChem BioAssay (NCI)
Where “and” joins values, the source holds several entries; their conditions need not be identical. Equal entries are not always repeated. The panel holds about 83,000 compounds, 20% with a hit somewhere; the sample as a whole holds those more often.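 A percent growth of 40 corresponds to 60% growth inhibition; 0 means no net growth; -100 means all cells died. Active threshold: below 10.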 Calls of active or inactive are those of the source.

Key:
Assay in all cases: NCI-60 one-dose screen, 48 h (100 = growth as untreated, 0 = no growth, -100 = all killed)
Conditions in all cases: 10 µM unless noted
HCT-15 colon = test system: HCT-15 colon
HT29 colon = test system: HT29 colon
SNB-75 CNS = test system: SNB-75 CNS
SNB-19 CNS = test system: SNB-19 CNS
U251 CNS = test system: U251 CNS
PC-3 prostate = test system: PC-3 prostate
SK-MEL-5 melanoma = test system: SK-MEL-5 melanoma
LOX IMVI melanoma = test system: LOX IMVI melanoma
SK-MEL-28 melanoma = test system: SK-MEL-28 melanoma
SK-MEL-2 melanoma = test system: SK-MEL-2 melanoma
EKVX NSCLC = test system: EKVX NSCLC
SN12C renal = test system: SN12C renal
UO-31 renal = test system: UO-31 renal
TK-10 renal = test system: TK-10 renal
ACHN renal = test system: ACHN renal
CAKI-1 renal = test system: CAKI-1 renal
A498 renal = test system: A498 renal
CCRF-CEM leukemia = test system: CCRF-CEM leukemia
MOLT-4 leukemia = test system: MOLT-4 leukemia
UACC-62 melanoma = test system: UACC-62 melanoma

SMILES	growth (HCT-15 colon)	growth (HT29 colon)	growth (SNB-75 CNS)	growth (SNB-19 CNS)	growth (U251 CNS)	growth (PC-3 prostate)	growth (SK-MEL-5 melanoma)	growth (LOX IMVI melanoma)	growth (SK-MEL-28 melanoma)	growth (SK-MEL-2 melanoma)	growth (EKVX NSCLC)	growth (SN12C renal)	growth (UO-31 renal)	growth (TK-10 renal)	growth (ACHN renal)	growth (CAKI-1 renal)	growth (A498 renal)	growth (CCRF-CEM leukemia)	growth (MOLT-4 leukemia)	growth (UACC-62 melanoma)
CC(=O)c1ccc2c(c1)N(CCCN1CCN(CCO)CC1)c1ccccc1S2	38.2% (inactive) and -17.3% (active)	69.1% (inactive) and -22.6% (active)	67% (inactive) and -12.1% (active)	114% (inactive) and 46.4% (inactive)	85.7% (inactive) and 20.6% (inactive)	69.7% (inactive) and 24.2% (inactive)	88.9% (inactive) and -99.1% (active)	80.1% (inactive) and -85.2% (active)	77.9% (inactive) and -91.7% (active)	2.74% (active) and -42% (active)	83.9% (inactive) and 60.6% (inactive)	99% (inactive) and 53.6% (inactive)	56.9% (inactive) and 2.41% (active)	86.4% (inactive) and 27.5% (inactive)	95.5% (inactive) and 30.7% (inactive)	77.3% (inactive) and 15.7% (inactive)	85.1% (inactive) and 28.6% (inactive)	80.8% (inactive) and 16.2% (inactive)	60.4% (inactive) and 4.26% (active)	
C[N+](C)(C)CN1C(=O)c2ccccc2C1=O	103% (inactive)	99.6% (inactive)	77.5% (inactive)	98.5% (inactive)	102% (inactive)	96.4% (inactive)	102% (inactive)	103% (inactive)	98.6% (inactive)			100% (inactive)	97.3% (inactive)		102% (inactive)	94.4% (inactive)	98.2% (inactive)	101% (inactive)	94.2% (inactive)	101% (inactive)
O=C(O)C1C2C=CC(C2)C1C(=O)O (stereo not drawn)	106% (inactive) and 101% (inactive)	94.3% (inactive) and 14.4% (inactive) and 104% (inactive)	102% (inactive) and 61.9% (inactive) and 89% (inactive)	99.2% (inactive) and 51.6% (inactive) and 113% (inactive)	105% (inactive) and 19.7% (inactive) and 98.8% (inactive)	93.6% (inactive) and 17.4% (inactive) and 98.1% (inactive)	103% (inactive) and 23.6% (inactive) and 98.5% (inactive)	109% (inactive) and 16.9% (inactive) and 104% (inactive)		150% (inactive) and 57.5% (inactive) and 111% (inactive)	120% (inactive)	84.7% (inactive) and 24% (inactive) and 102% (inactive)	87.9% (inactive) and 96.5% (inactive) and 94.4% (inactive)	91.1% (inactive) and 32.5% (inactive) and 106% (inactive)	111% (inactive) and 33.6% (inactive) and 97.6% (inactive)	98.2% (inactive) and 7.77% (active) and 98.7% (inactive)	96.8% (inactive) and 64.8% (inactive) and 99.2% (inactive)	95.4% (inactive) and 25.3% (inactive) and 99.6% (inactive)	106% (inactive) and 27.8% (inactive) and 101% (inactive)	89.8% (inactive) and 26.8% (inactive) and 104% (inactive)
C#CCN(C)Cc1ccccc1	104% (inactive) and 103% (inactive)	108% (inactive) and 113% (inactive)	106% (inactive) and 115% (inactive)	102% (inactive)	105% (inactive) and 101% (inactive)	100% (inactive) and 105% (inactive)	102% (inactive) and 106% (inactive)	96.9% (inactive) and 102% (inactive)		97.5% (inactive) and 104% (inactive)	104% (inactive) and 95.2% (inactive)	95.7% (inactive) and 82.5% (inactive)	87.2% (inactive) and 93.2% (inactive)	101% (inactive) and 231% (inactive)	97.5% (inactive) and 105% (inactive)	99% (inactive) and 69.1% (inactive)	126% (inactive) and 96.3% (inactive)		106% (inactive) and 101% (inactive)	92.3% (inactive)
